From PubChem BioAssay
Shown are actives, neighbours in structure and some others; about 13% of the full set was active somewhere.
USP10 block: human USP10 deubiquitinase inhibition; Q14694; purified USP10, Ub-rhodamine fluorescence, 60 min; inhibition, % at 20 µM; 47,000 compounds, 1.1% hits; AID 1645856
UCHL1 block: blocks human UCHL1 ubiquitin-rhodamine cleavage. 47,000 compounds, 0.2% hits. P09936. AID 1645859. inhibition, % at 20 µM. purified UCHL1, Ub-rhodamine cleavage fluorescence
USP7 block: blocks human USP7 ubiquitin-rhodamine cleavage; Q93009; purified USP7, Ub-rhodamine cleavage fluorescence; inhibition, % at 20 µM; 47,000 compounds, 0.3% hits; AID 1645854
USP17 inh: human USP17-like deubiquitinase inhibition; purified USP17, Ub-rhodamine cleavage fluorescence, 3 h; inhibition, % at 50 µM; 47,000 compounds, 6.5% hits; A8MUK1
USP8 inh: blocks human USP8 ubiquitin-rhodamine cleavage; purified USP8, Ub-rhodamine cleavage fluorescence, 30 min; inhibition, % at 20 µM; 47,000 compounds, 4.2% hits
USP30 inh: blocks human USP30 ubiquitin-rhodamine cleavage; Q70CQ3; purified USP30, Ub-rhodamine cleavage fluorescence; inhibition, % at 25 µM; 47,000 compounds, 5.3% hits; AID 1645860
Numbers stand for hits; . = inactive; / = no result shown. Cut-off read from the data, not from the text of the source: active = inhibition above about 30%; inactive = the rest.

SMILES	USP10 block	UCHL1 block	USP7 block	USP17 inh	USP8 inh	USP30 inh
Cc1ccc(C(=O)N2CCC([C@@H]3C[C@H](C(F)F)n4nc(C(C)(C)C)cc4N3)CC2)cn1	.	.	.	.	.	.
Cc1nc(-c2cccc(N3CC(C(=O)N4CCc5ccccc54)CC3=O)c2)no1 (configuration not stated)	.	.	.	.	.	.
O=C1NC(=O)/C(=C/c2ccc(OC(=O)c3ccc(Cl)cc3Cl)cc2)N1	45	.	.	38	94	62
Clc1ccc(-c2cnc(N3CCOCC3)nc2)cc1	.	.	.	.	.	44.4
O=C(CCn1c(=O)c2ccccc2n(Cc2ccc([N+](=O)[O-])cc2)c1=O)NCc1ccco1	.	.	.	.	.	.
Cc1ccc(Cl)cc1N(Cc1ccc(C(=O)N2CCOCC2)cc1)S(=O)(=O)c1ccccc1	.	.	.	/	.	50
COc1cc2c(=O)n(CC3CCCO3)c(=O)n(CC(=O)c3ccc4c(c3)OCO4)c2cc1OC (configuration not stated)	33	.	.	.	47	.
CCCCCn1c(=O)c2sccc2n2c(CCC(=O)NC3CCCCCC3)nnc12	.	.	.	35.5	.	.
COc1ccccc1C1C2=C(NCCN=C2c2ccccc2)C(=O)N1c1ccccc1 (configuration not stated)	.	.	.	.	.	.
COc1ccc(NC(=O)CSc2ccc(-c3cccnc3)nn2)cc1OC	.	.	.	.	.	.
CCN1CCC2(CN(CCOC)CC23CCN(C(=O)Nc2ccccc2)CC3)C1=O (configuration not stated)	.	.	.	.	.	.
COc1cc(NC(=O)c2ccco2)c(C(=O)OCC(=O)c2c[nH]c3ccccc23)cc1OC	.	.	.	.	43.6	.
COc1ccc2nc(SCC(=O)Nc3ccc(NC(C)=O)cc3)c(C)cc2c1	.	.	.	59	69	.
COc1cccc(OC(=O)c2cn(C)c(=O)c3ccccc23)c1	.	.	.	.	.	.
CCC1/C=C(\C)C(O)C/C=C/C=C(\CO[C@@H]2OC(C)[C@H](OC(=O)c3c(C)c(Cl)c(O)c(Cl)c3O)C(O)[C@@H]2OC)C(=O)OC(C(C)O)C/C=C(C)/C=C(\C)C1O[C@@H]1OC(C)(C)[C@H](O)C(O)[C@@H]1OC(=O)C(C)C (some centres not stated)	.	.	.	.	.	.
Nc1nn(-c2ccccc2)cc1-c1cccs1	.	.	.	.	36	.
Cc1ccc(-n2nc(C)c3c2NC(=O)CC3C(=O)c2cc3ccccc3o2)cc1 (configuration not stated)	33	.	.	.	.	.
Cn1cc(-c2cnc(-c3ccccc3)nc2)cc1C(=O)NCCc1cccnc1	.	.	.	.	.	.
O=C(C1CCCCC1)N1CCN(c2nc3c(Cl)cccc3s2)CC1	.	.	.	.	.	.
Cc1ccc(NC(=O)CC(C)CC(=O)Nc2ccc(C(C)C)cc2)cc1Cl (configuration not stated)	.	.	.	/	31	.
Cc1cc(C)cc(-c2nc(SCC(=O)N3CCCC3)c3c(=O)n(C)c(=O)n(C)c3n2)c1	.	.	.	/	.	36.4
Cc1cc(C(=O)Nc2nc3c(s2)CN(C(=O)/C=C/c2ccco2)CC3)no1	.	.	.	35.2	.	.
CC12C(=O)N(Cc3ccc(F)cc3)CC(=O)N1CCc1c2[nH]c2ccccc12 (configuration not stated)	.	.	.	.	.	.
COc1ccc(NC(=O)Cc2sc(Nc3cccc(OC)c3)nc2O)cc1	.	.	.	.	.	.
CC(C)c1cnn2c(NCc3ccccc3)cc(NCCCCCCN)nc12	.	.	.	.	.	37.4
SMILES	USP10 block	UCHL1 block	USP7 block	USP17 inh	USP8 inh	USP30 inh
CCCc1nc2sc3c(NCCCN4CCOCC4)ncnc3c2c2c1CCC2	.	.	.	.	.	.
COc1ccc(/C=C/C(=O)Nc2cc(C)ccn2)cc1	.	.	.	.	.	.
CCOC(=O)c1ccccc1NC(=O)Cc1c(C)n(C(=O)c2ccc(Cl)cc2)c2ccc(OC)cc12	.	.	.	.	.	.
COc1cccc2c1OCC(C(=O)NCc1ccc(F)cc1)=C2	.	.	.	.	.	.
Cc1cc(Cl)ccc1NC(=O)COC(=O)c1n[nH]c2ccccc12	.	.	.	.	31.0	.
Cc1ccc2c(c1)C(=O)NCC1(CCN(C(=O)Cc3ccccc3F)CC1)O2	.	.	.	.	.	.
COc1ccc(C)cc1NC(=O)c1cc(-c2ccc(Cl)cc2)nc2ccccc12	.	.	.	.	.	.
O=C(CSc1nnc(-c2ccccn2)n1-c1ccccc1)Nc1cccc2ccccc12	.	.	.	.	.	.
CSc1ncn(-c2nc(N(C)C)nc(N3CCCCCC3)n2)n1	.	.	.	.	.	.
